Test results as given in the antibiotic and cytotoxicity screens of Wong et al. (2023).
The whole screen tested about 39,000 compounds, of which about 3,300 (8.5%) were called active. This excerpt belongs to a sample that is enriched for actives.

Tested on: HepG2
Assay: cytotoxicity call (relative viability < 0.9)
Settings: 10 µM

Structure (SMILES)	cytotoxicity call
Cc1ccc(S(=O)(=O)Nc2ccc3c(c2)C(=O)N([C@@H](C)CO)C[C@@H](C)[C@H](CN(C)C(=O)Nc2ccc4c(c2)OCO4)OCCCC[C@@H](C)O3)cc1	inactive
CC(C)(C)NCC(O)COc1cccc2c1CC(O)C(O)C2 (stereo unspecified)	inactive
CC(C)NC(=O)Nc1ccc2c(c1)C(=O)N([C@H](C)CO)C[C@H](C)[C@@H](CN(C)Cc1ccc(C(F)(F)F)cc1)OCCCC[C@H](C)O2	inactive
C[C@H](CO)N1C[C@H](C)[C@H](CN(C)S(=O)(=O)c2ccc3ccccc3c2)OCc2cn(nn2)CCCC1=O	inactive
C[C@H]1CN([C@@H](C)CO)C(=O)c2cccc(NC(=O)Nc3ccccc3)c2O[C@H]1CN(C)Cc1ccc(Oc2ccccc2)cc1	inactive
C[C@@H]1CN([C@H](C)CO)C(=O)Cc2cc(NC(=O)CCCCCC(=O)Nc3ccccc3N)ccc2O[C@H]1CN(C)Cc1ccc(-c2ccccc2)cc1	inactive
CCCNC(=O)N[C@@H]1C=C[C@H](CC(=O)N2CCN(C)CC2)O[C@@H]1CO	inactive
C[C@@H]1CN([C@H](C)CO)C(=O)c2cc(NC(=O)Cc3ccccc3)ccc2O[C@@H](C)CCCCO[C@H]1CN(C)C(=O)Nc1ccc2c(c1)OCO2	inactive
C[C@H]1CN([C@@H](C)CO)C(=O)c2c(c3ccccc3n2C)-c2ccccc2CO[C@@H]1CN(C)Cc1ccc2c(c1)OCCN2C	active
C[C@@H]1CCCCO[C@H](CN(C)C(=O)Nc2ccc(C(F)(F)F)cc2)[C@@H](C)CN([C@H](C)CO)C(=O)c2cc(NS(C)(=O)=O)ccc2O1	inactive
C[C@@H]1CCCCO[C@@H](CN(C)Cc2ccc(C(F)(F)F)cc2)[C@H](C)CN([C@@H](C)CO)C(=O)c2cc(NC(=O)C3CCCCC3)ccc2O1	inactive
C[C@H](CO)N1C[C@H](C)[C@H](CN(C)Cc2ccc3c(c2)OCCN3C)OCc2cnnn2CCCC1=O	inactive
CC(C)n1c(=S)[nH]c2ccccc21	active
NC(=O)NCC#Cc1ccc2c(c1)[C@]1(C(=O)N2)[C@H](C(=O)N2CCCCCCC2)[C@H]2C(=O)O[C@H](c3ccccc3)[C@H](c3ccccc3)N2[C@@H]1c1ccccc1OCCO	inactive
C[C@@H]1CCCCO[C@@H](CN(C)Cc2ccc(Cl)c(Cl)c2)[C@@H](C)CN([C@@H](C)CO)C(=O)c2cc(NS(=O)(=O)c3ccccc3)ccc2O1	inactive
COc1ccc(-c2nc(N3CCOCC3)c3sc(CN(C)c4ncc(C(=O)NO)cn4)cc3n2)cn1	active
CCOc1ccc(CO[C@@H]2O[C@H](CO)[C@@H](O)[C@H](O)[C@H]2NC(C)=O)cc1OC	active
CC(C)NC(=O)Nc1ccc2c(c1)C(=O)N([C@@H](C)CO)C[C@@H](C)[C@H](CN(C)S(=O)(=O)c1ccccc1)O2	inactive
Cc1ccc(S(=O)(=O)Nc2ccc3c(c2)CC(=O)N([C@@H](C)CO)C[C@H](C)[C@@H](CN(C)S(=O)(=O)c2ccc(F)cc2)O3)cc1	inactive
O=C(CCCCC(=O)N/N=C/[C@H](O)[C@@H](O)[C@H](O)CO)NO	inactive
COc1cc2ccc(=O)oc2c(O[C@H]2O[C@@H](CO)[C@@H](O)[C@@H](O)[C@@H]2O)c1O	inactive
O=C(NCO)c1ccc([N+](=O)[O-])cc1	inactive

Structure (SMILES)	cytotoxicity call
C[C@@H]1CN([C@H](C)CO)C(=O)c2cc(NC(=O)CCN3CCOCC3)ccc2O[C@H]1CN(C)S(=O)(=O)c1ccc(F)cc1	inactive
C[C@@H]1CCCCO[C@@H](CN(C)C(=O)Cc2ccccc2)[C@@H](C)CN([C@@H](C)CO)C(=O)c2cc(NC(=O)Nc3ccc(F)cc3)ccc2O1	inactive
C[C@H](CO)N1C[C@H](C)[C@@H](CN(C)C(=O)C2CCCCC2)Oc2cc(C#Cc3ccncc3)ccc2S1(=O)=O	active
O=C(C[C@H]1CC[C@@H]2[C@H](COC[C@@H](O)CN2C(=O)Nc2cccc(Cl)c2)O1)NCc1ccccc1F	active
CCN(CC)CCOCCOC(=O)C1(c2ccccc2)CCCC1.O=C(O)CC(O)(CC(=O)O)C(=O)O	active
C[C@@H]1CCCCO[C@@H](CN(C)C(=O)Nc2ccc3c(c2)OCO3)[C@H](C)CN([C@H](C)CO)C(=O)c2cc(NS(=O)(=O)c3ccc(Cl)cc3)ccc2O1	inactive
O=C(Nc1ccc2c(c1)[C@H]1C[C@H](CC(=O)N3CCc4ccccc4C3)O[C@@H](CO)[C@H]1O2)C1CCOCC1	inactive
CC(C)NC(=O)Nc1ccc2c(c1)CC(=O)N([C@@H](C)CO)C[C@H](C)[C@H](CN(C)Cc1ccc(C(=O)O)cc1)O2	inactive
CCCC(=O)Nc1ccc(OCC(O)CNC(C)C)c(C(C)=O)c1.Cl (stereo unspecified)	inactive
COc1ccc(NC(=O)Nc2ccc3c(c2)C(=O)N([C@@H](C)CO)C[C@H](C)[C@H](CN(C)Cc2ccc4c(c2)OCO4)OCCCC[C@@H](C)O3)cc1	inactive
C[C@H]1CN([C@@H](C)CO)S(=O)(=O)c2ccc(C3=CCCC3)cc2O[C@H]1CN(C)C(=O)Cc1ccncc1	inactive
C[C@@H]1CN([C@H](C)CO)C(=O)c2cc(NS(=O)(=O)c3ccc(F)cc3)ccc2O[C@@H](C)CCCCO[C@@H]1CN(C)CC1CCCCC1	inactive
C[C@H]1CN([C@@H](C)CO)S(=O)(=O)c2ccc(C#Cc3ccncc3)cc2O[C@H]1CN(C)S(=O)(=O)c1ccccc1	active
C[C@@H]1CCCCO[C@@H](CN(C)Cc2ccc(Cl)c(Cl)c2)[C@@H](C)CN([C@@H](C)CO)C(=O)c2cc(NC(=O)Cc3ccccc3)ccc2O1	inactive
C[C@@H]1CCCCO[C@H](CN(C)S(=O)(=O)c2ccc(Cl)cc2)[C@H](C)CN([C@@H](C)CO)C(=O)c2cc(NS(=O)(=O)c3ccc(Cl)cc3)ccc2O1	active
C[C@@H]1CN([C@H](C)CO)C(=O)c2cc(NC(=O)c3ccccc3)ccc2O[C@@H](C)CCCCO[C@@H]1CN(C)CC1CCCCC1	inactive
C[C@@H]1CCCCO[C@H](CN(C)C(=O)C2CCCCC2)[C@H](C)CN([C@@H](C)CO)C(=O)c2cc(NC(=O)Nc3ccc(C(F)(F)F)cc3)ccc2O1	inactive
C=CC1=C(C(=O)O)N2C(=O)[C@@H](NC(=O)/C(=N\OCC(=O)O)c3csc(N)n3)[C@H]2SC1	inactive
C[C@@H]1CN([C@@H](C)CO)S(=O)(=O)c2ccc(Br)cc2O[C@H]1CN(C)Cc1ccccc1F	inactive
O=c1nc(NCCN2CCOCC2)cn[nH]1	inactive
C[C@@H]1CN([C@H](C)CO)C(=O)c2cc(Br)cnc2O[C@@H]1CN(C)Cc1ccc2c(c1)OCO2	inactive
C[C@@H]1CN([C@H](C)CO)C(=O)c2cc(NC(=O)CCC(F)(F)F)ccc2O[C@@H](C)CCCCO[C@@H]1CN(C)S(=O)(=O)c1ccc(Cl)cc1	inactive

Structure (SMILES)	cytotoxicity call
Cc1noc(C)c1S(=O)(=O)N(C)C[C@H]1Oc2ccc(NC(=O)CCC(F)(F)F)cc2CC(=O)N([C@@H](C)CO)C[C@@H]1C	inactive
C[C@@H]1CCCCO[C@@H](CN(C)Cc2ccc(Cl)c(Cl)c2)[C@H](C)CN([C@@H](C)CO)C(=O)c2cc(NC(=O)Nc3cccc4ccccc34)ccc2O1	inactive
COc1ccc(NC(=O)N(C)C[C@H]2OCCCC[C@@H](C)Oc3ccc(NS(=O)(=O)c4ccc(C)cc4)cc3C(=O)N([C@@H](C)CO)C[C@H]2C)cc1	inactive
COc1cccc(S(=O)(=O)N(C)C[C@H]2Oc3cc(C4=CCCC4)ccc3S(=O)(=O)N([C@@H](C)CO)C[C@@H]2C)c1	inactive
C[C@@H]1CN([C@H](C)CO)S(=O)(=O)c2ccc(C#CCC3CCCC3)cc2O[C@@H]1CN(C)C(=O)CN(C)C	inactive
COC(=O)C=Cc1cc(OC)c(OC)c(OC)c1	inactive
C[C@@H]1CCCCO[C@@H](CN(C)Cc2ccc(Cl)c(Cl)c2)[C@@H](C)CN([C@H](C)CO)C(=O)c2cc(NC(=O)Cc3ccccc3)ccc2O1	active
Cc1noc(C)c1S(=O)(=O)Nc1ccc2c(c1)C(=O)N([C@H](C)CO)C[C@H](C)[C@@H](CN(C)Cc1ccccc1)OCCCC[C@@H](C)O2	inactive
C[C@H]1CN([C@@H](C)CO)S(=O)(=O)c2ccc(Br)cc2O[C@@H]1CN(C)C(=O)Cc1ccccc1	inactive
CC(C)(C)c1nc[nH]c1/C=c1\[nH]c(=O)/c(=C/c2ccccc2)[nH]c1=O	inactive
C[C@@H]1CN([C@H](C)CO)C(=O)c2cc(NC(=O)c3ccccc3)ccc2O[C@@H](C)CCCCO[C@@H]1CN(C)C(=O)Cc1ccccc1	inactive
Cc1ncc(CO)c(CO)c1O	inactive
COc1ccc(COCC23Oc4ccccc4[C@H]([C@H]2COC(=O)c2ccccc2)n2c(c4ccccc4c(-c4ccccc4)c2=O)N3C)cc1	active
Cn1c(=O)cc(N2CCCC(N)C2)n(Cc2ccccc2C#N)c1=O.O=C(O)c1ccccc1 (stereo unspecified)	active
C=CC[C@@H](CC(=O)N[C@H](CO)Cc1ccccc1)C(=O)N[C@H](C)COC(=O)[C@H](CC=C)CC(=O)OC(C)(C)C	inactive
OCc1ccc(O)cc1	inactive
O=C1CCCSc2ccccc21	inactive
C[C@@H]1CN([C@H](C)CO)C(=O)Cc2cc(NC(=O)CCN3CCOCC3)ccc2O[C@@H]1CN(C)Cc1ccc(C(=O)O)cc1	inactive
CC(C)(C)NCC(O)COc1nsnc1N1CCOCC1.O=C(O)C=CC(=O)O (stereo unspecified)	inactive
NCCC[C@H](NC(=O)[C@@H]1CCCN1C(=O)[C@@H]1CSSC[C@H](N)C(=O)N[C@@H](Cc2ccc(O)cc2)C(=O)N[C@@H](Cc2ccccc2)C(=O)N[C@@H](CCC(N)=O)C(=O)N[C@@H](CC(N)=O)C(=O)N1)C(=O)NCC(N)=O	active
C[C@@H]1CN([C@@H](C)CO)S(=O)(=O)c2ccc(C#C[C@@H](C)O)cc2O[C@H]1CN(C)C(=O)Nc1ccccc1	inactive
C[C@@H]1CCCCO[C@H](CN(C)C(=O)Nc2ccc(F)cc2)[C@@H](C)CN([C@H](C)CO)C(=O)c2cc(NC(=O)c3ccncc3)ccc2O1	inactive
